Source: PubChem BioAssay

Experiment: inhibitors of PAF-induced NFkB signaling in CF airway cells, dose response, cell-based, uHTS hits, panel, cytotoxicity readout (AID 624344)
Conditions: CF bronchial epithelial cells, PAF-induced NFkB reporter inhibition, with PAF, run 1; at 79 µM (top of the series) unless noted

SMILES	inhibition
COc1ccc(-n2c(C)c(C(C)=O)c3cc(O)ccc32)cc1	117%
COc1ccc(-c2cnc3c(NC=O)cc(-c4ccc(C(=O)N5CCOCC5)cc4)cn23)cc1OC	106%
CC(=O)Nc1ccc(NC(=O)COC(=O)c2c3c(nc4ccccc24)CCN(Cc2ccccc2)C3)cc1	92.5%
COc1ccc(-c2cc(NC=O)c3ncc(-c4ccc(OC)c(OC)c4)n3c2)c(OC)c1	95.1%
c1ccc2c(c1)Nc1ccncc1S2	114%
O=C(Nc1ccc(F)cc1)Nc1ccc(N2CCCC2)c(S(=O)(=O)Nc2ccccc2Cl)c1	111%
O=C(N/N=C/c1ccccc1)c1[nH]c2ccc(Br)cc2c1-c1ccccc1	76.6%
COc1ccc(-c2nc(NC(=O)c3ccc(OCC(=O)Nc4ccc(F)cc4)c(OC)c3)sc2C)cc1	91.7%
COC(=O)C1=C(C(=O)OC)[C@@H]2N(Cc3ccccc3)c3ccccc3[C@@]23C[C@@H](C(=O)OC)N(C(=O)c2ccc(Br)cc2)C3=N1	101%
O=[N+]([O-])c1ccc(NC(=S)NCCc2ccc(F)cc2)cc1	115%
COC(=O)c1c(C)n(-c2ccc(OC)cc2)c2ccc(O)cc12	103%
COc1ccccc1[C@]1(C)ON(c2ccccc2C(F)(F)F)C1=O	105%
O=C(c1cncc(Br)c1)N1CCc2ccccc2C1	92.5%
CC(=C/c1ccccc1)/C=N/n1c(-c2ccncc2)n[nH]c1=S	110%
ON=C1c2ccccc2-c2cc(Br)ccc21	117%
CCOC(=O)Cc1nnc2c(Nc3ccc(Cl)cc3)nc3nonc3n12	110%
Cc1ccc(C(=O)c2cncc(Br)c2)cc1	86.5%
CC(=O)N1CC(=O)N=C1SCC(=O)Nc1nc(C)c(-c2ccccc2)s1	62.6%
Cc1ccc(C(=O)Nc2cccc(C(F)(F)F)c2)cc1NC(=O)c1cnnc2ccccc12	105%
Nc1nc(N)nc(-c2ccc(Cl)c(Cl)c2)n1	116%

SMILES	inhibition
CCCCCOC(=O)c1[nH]c2c(c1C)C(=O)CC(c1ccco1)C2 (centres undefined)	75%
CC(=O)Oc1c(Br)cc(N(C(C)=O)S(=O)(=O)c2ccccc2)c2ccccc12	72.3%
COc1ccc(-n2nc(C(=O)NCC(=O)Nc3cc(OC)c(OC)c(OC)c3)c3ccccc3c2=O)cc1Cl	96.2%
NC(c1csc(NC(=O)Nc2cccc(Cl)c2)n1)c1ccccc1Cl (centres undefined)	96.3%
CCN1CCN(Cc2ccc(NC(=O)c3ccc(C)c(NC(=O)c4cc(-c5ccc(Br)cc5)n[nH]4)c3)cc2C(F)(F)F)CC1	102%
Nc1nc(/C=C/c2cccnc2)nc(-c2ccccc2O)n1	100%
C=C1C(=O)[C@]23C[C@H]1CC[C@H]2[C@]1(C)[C@@H](O)CC[C@@](C)(C(=O)O)[C@H]1C[C@@H]3O	98.4%
COc1ccc(S(=O)(=O)N2c3ccc(F)cc3CCC2C)cc1 (centres undefined)	98.8%
Cc1ccc(C(=O)c2cc([N+](=O)[O-])ccc2N2CCCCC2)c(C)c1	79.4%
O=[N+]([O-])c1ccc(O)c(C2CCCCC2)c1	117%
CCc1cc2c(Sc3nc4ccccc4s3)ncnc2s1	114%
Cc1ccc(-c2n[nH]c(=S)n2/N=C/c2ccncc2)cc1	111%
CC(C)n1c(SCc2ccccc2F)nc2c1c(=O)n(C)c(=O)n2C	96%
CCCCN(c1ccccc1)c1ncnc(N)c1[N+](=O)[O-]	97.4%
CC(C)(CO)CNc1ccn2nccc2n1	114%
C[C@H](O)[C@@H]1CN2CCc3c([nH]c4ccc(-c5ccc6c(c5)OCO6)cc34)[C@@H]2C[C@@H]1N(C)C(=O)Nc1ccc(F)cc1	99.8%
COc1cc(-c2cc(C(=O)Nc3ccc(S(=O)(=O)NCc4ccco4)cc3)c3ccccc3n2)cc(OC)c1OC	109%
Nc1nc(N)nc(-c2cc([N+](=O)[O-])ccc2O)n1	76.3%
CCN1CCN(Cc2ccc(NC(=O)c3ccc(C)c(NC(=O)c4ccc5n[nH]nc5c4)c3)cc2C(F)(F)F)CC1	101%
